The text below walks through data of PubChem BioAssay (Tox21).

Records with an inconclusive call do not appear. Where a call stands in place of a potency, no number is given. Active and inactive are the calls of the source. Calls follow the shape of the dose curve; as a rule, active = well fitted activation curve with a large enough effect in the repeat runs; inconclusive = weak or mixed curves; inactive = flat fitted curve, though single readings scatter.
Potency is read from the fitted curve at half-maximal effect.

The nature of this test: A CellTox Green Cytotoxicity Assay to monitor cytotoxicity in HepG2 cells - 8 hour (AID 1224890). Also: nearly all actives have a fitted effect of over 45% in size. The following applies: CellTox Green fluorescence; series mostly up to 76.8 µM. From the text: National Center for Advancing Translational Sciences [NCATS]
NIH Chemical Genomics Center [NCGC]
U.S. Environmental Protection Agency [EPA]
National Institutes of Environmental Health Sciences [NIEHS]
National Toxicology Program [NTP]
Cell-based models are critical for drug discovery. Determining the natural cytotoxic effects resulting from test compounds is an essential research activity. A CellTox Green Cytotoxicity Assay to monitor cytotoxicity in real time of continues cell culture during 40 hours of the compound treatment was used to screen Tox21 10K library compounds in HepG2 cells. CellTox Green Cytotoxicity Assay is a nonlytic, homogeneous, biofluorescent method to measure cytotoxicity in cell culture after experimental manipulation. The assay system uses a proprietary asymmetric cyanine dye that is excluded from viable cells but preferentially stains the dead cell's DNA. […] Viable cells produce no appreciable increases in fluorescence. Therefore, the fluorescence signal produced by the binding interaction with dead cell DNA is proportional to cytotoxicity.
The mixture of HepG2 cell suspension and reagents were dispensed at 600cells/6 ul/well in 1536-well tissue culture treated black solid bottom plates using a Multidrop dispenser. After the assay plates were incubated at a 37 C/5% CO2 incubator for 5 hours, 23 nL of compounds dissolved in DMSO, positive and negative controls was transferred to the assay plate by a pintool work station. The plates were incubated at 37 C for 40 hours. The fluorescence intensity were measured at 0h, 8h, 16h, 24h, 32h and 40h time points using ViewLux plate reader during compound treatment.
With `COc1ccccc1N1CCN(CC(O)COc2cc(OC)c(OC)c(OC)c2)CC1` (stereo not given), the Potency entry is “inactive”.

As for `Cc1ccc(O)c([N+](=O)[O-])c1`, the Potency result is “inactive”.

For `C=C(C)C(=O)OCCOC1CC2CC1C1C=CCC21` (stereo not given), the Potency entry is “inactive”.

In the case of `CC1=C(O)C(=O)CO1`, the Potency entry was “inactive”.

Consider `CCN1CCN(C(=O)N[C@@H](C(=O)N[C@@H]2C(=O)N3[C@@H]2SC(C)(C)[C@H]3C(=O)O)c2ccccc2)C(=O)C1=O`, for which the Potency result was “inactive”.

As for `N#Cc1cc(NC(=O)C(=O)O)c(Cl)c(NC(=O)C(=O)O)c1`, the Potency entry is “inactive”.

On to `CN(C)CCCN(C)C`, for which the cytotoxicity increase was -9.61% [at 6.97 µM] (inactive).

As for `CC(C)(Sc1cc(C(C)(C)C)c(O)c(C(C)(C)C)c1)Sc1cc(C(C)(C)C)c(O)c(C(C)(C)C)c1`, the Potency result is “inactive”.

As to `CCCCCCCCCCCBr`, the Potency result is “inactive”.

`COc1cc(OC)cc(OC)c1`: the Potency entry is “inactive”.

As for `CCCCC(CC)CCC(CC(C)C)OS(=O)(=O)O` (stereo not given), the Potency entry is “inactive”.

On to `CC(C)(O)CCCC1=CCC(C=O)CC1` (stereo not given), for which the Potency entry was “inactive”.

On to `C/C=C/C(=O)CCCC`, for which the Potency result is “inactive”.

As to `CC(C)(C)c1ccc(C(=O)CCCCl)cc1`, the Potency entry was “inactive”.

In the case of `CCO/C=C1\N=C(c2ccccc2)OC1=O`, the Potency entry was “inactive”.

Turning to `CO/N=C(\C(=O)O)c1csc(NC(=O)CCl)n1`, the Potency entry is “inactive”.

On to `CCOC(=O)CC`, for which the Potency entry was “inactive”.

As for `CCO[Si](CC(C)C)(OCC)OCC`, the Potency entry is “inactive”.

On to `O=C(CCBr)N1CCN(C(=O)CCBr)CC1`, for which the Potency entry is “inactive”.

For the compound `COCCCOc1cc(C[C@@H](C[C@H](N)[C@@H](O)C[C@H](C(=O)NCC(C)(C)C(N)=O)C(C)C)C(C)C)ccc1OC`, the Potency result is “inactive”.

For the compound `COC(=O)N/N=C/c1c[n+]([O-])c2ccccc2[n+]1[O-]`, the Potency is 26.8 µM (active).

For `C=CCN(CC=C)CC=C`, the Potency entry was “inactive”.

On to `CCOC(=O)CN1CCCC1=O`, for which the Potency entry is “inactive”.

Regarding `Cc1cc(C)c(C)c(C)c1`, the Potency result is “inactive”.

On to `CC(C)OCCO`, for which the Potency entry was “inactive”.

Turning to `CCC(=O)OCCOc1ccccc1`, the Potency result is “inactive”.

Regarding `COc1cc2nc(N3CCN(C(=O)C4CCCO4)CC3)nc(N)c2cc1OC` (stereo not given), the Potency result was “inactive”.

Take `O=c1[nH]c(=O)c2cn[nH]c2[nH]1`: the Potency entry is “inactive”.

As for `COC(=O)c1ccc(NC(C)=O)cc1OC`, the Potency result is “inactive”.

Turning to `O=C(O)P(=O)(O)O`, the Potency entry was “inactive”.

On to `Cc1ccc(N)nc1`, for which the Potency entry was “inactive”.

As to `CC(CC(=O)Cl)CC(C)(C)C` (stereo not given), the Potency entry is “inactive”.

As for `CC(O)CCCCn1c(=O)c2c(ncn2C)n(C)c1=O` (stereo not given), the Potency result is “inactive”.

In the case of `COc1cc(NS(=O)(=O)c2ccc(N)cc2)ncn1`, the Potency result was “inactive”.

Turning to `O=C(c1ccccc1)c1cccc(O)c1`, the Potency entry was “inactive”.

Turning to `C[n+]1ccccc1/C=N/O`, the Potency result was “inactive”.

With `CCCCCCCCC1CO1` (stereo not given), the Potency result was “inactive”.

As for `CCCCS`, the Potency result was “inactive”.

With `CCOc1ccccc1OCCN[C@H](C)Cc1ccc(OC)c(S(N)(=O)=O)c1`, the Potency entry was “inactive”.

Regarding `CCOCCOCCOC(C)=O`, the Potency entry was “inactive”.
